Results: PubChem BioAssay
Values joined by “and” are separate entries in the source; they are usually repeats but may differ in a detail not shown here. Equal values may be shown once.

Assays:
[1] = biological target: NAD(+) hydrolase SARM1 (Homo sapiens) (UniProt Q6SZW1); assay: blocking NAD cleavage by SARM1 SAM-TIR – cell lysate, NAD-Glo luminescence (AID 1508614;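 active = compound whose remaining NAD level is above about 45 nM, limit read from the data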;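 note: higher remaining NAD means stronger inhibition of SARM1 NADase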); settings: SAM-TIR HEK293T lysate NADase, at 1 µM, stronger effect = higher value
Chain of NAD(+) hydrolase SARM1 (Homo sapiens) (Q6SZW1 whole entry, looked up, the tested form may be a part): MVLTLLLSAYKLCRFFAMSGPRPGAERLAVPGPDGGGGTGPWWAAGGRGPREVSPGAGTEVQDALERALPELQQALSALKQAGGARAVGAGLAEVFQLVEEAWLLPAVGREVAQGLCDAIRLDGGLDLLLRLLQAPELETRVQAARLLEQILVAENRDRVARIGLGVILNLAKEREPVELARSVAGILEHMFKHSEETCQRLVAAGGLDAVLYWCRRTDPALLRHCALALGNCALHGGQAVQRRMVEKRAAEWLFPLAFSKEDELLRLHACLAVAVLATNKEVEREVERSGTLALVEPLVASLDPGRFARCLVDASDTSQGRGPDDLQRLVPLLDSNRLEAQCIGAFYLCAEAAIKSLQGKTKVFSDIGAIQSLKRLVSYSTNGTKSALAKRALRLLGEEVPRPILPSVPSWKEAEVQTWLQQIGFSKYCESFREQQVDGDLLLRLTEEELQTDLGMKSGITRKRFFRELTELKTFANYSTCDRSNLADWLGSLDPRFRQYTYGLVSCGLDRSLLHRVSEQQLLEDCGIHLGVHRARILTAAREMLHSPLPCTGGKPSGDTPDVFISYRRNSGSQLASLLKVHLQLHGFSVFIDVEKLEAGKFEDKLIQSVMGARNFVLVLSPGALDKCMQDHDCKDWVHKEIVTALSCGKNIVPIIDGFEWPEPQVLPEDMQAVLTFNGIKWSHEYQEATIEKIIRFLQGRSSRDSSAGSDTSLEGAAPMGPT

[2] = biological target: Mitogen-activated protein kinase 7 (Homo sapiens) (UniProt Q13164); assay: Gal4-ERK5 driven luciferase induction – cell-based, HTS, primary screen (AID 1508626;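 active = luciferase signal above three times the same-plate solvent-only control wells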;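 note: luciferase driven by Gal4-ERK5 fusion binding five Gal4 sites before minimal TATA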); settings: HeLa Gal4-ERK5 transactivation, 18 h, at 5 µM, stronger effect = higher value
Chain of Mitogen-activated protein kinase 7 (Homo sapiens) (Q13164 whole entry, looked up, the tested form may be a part): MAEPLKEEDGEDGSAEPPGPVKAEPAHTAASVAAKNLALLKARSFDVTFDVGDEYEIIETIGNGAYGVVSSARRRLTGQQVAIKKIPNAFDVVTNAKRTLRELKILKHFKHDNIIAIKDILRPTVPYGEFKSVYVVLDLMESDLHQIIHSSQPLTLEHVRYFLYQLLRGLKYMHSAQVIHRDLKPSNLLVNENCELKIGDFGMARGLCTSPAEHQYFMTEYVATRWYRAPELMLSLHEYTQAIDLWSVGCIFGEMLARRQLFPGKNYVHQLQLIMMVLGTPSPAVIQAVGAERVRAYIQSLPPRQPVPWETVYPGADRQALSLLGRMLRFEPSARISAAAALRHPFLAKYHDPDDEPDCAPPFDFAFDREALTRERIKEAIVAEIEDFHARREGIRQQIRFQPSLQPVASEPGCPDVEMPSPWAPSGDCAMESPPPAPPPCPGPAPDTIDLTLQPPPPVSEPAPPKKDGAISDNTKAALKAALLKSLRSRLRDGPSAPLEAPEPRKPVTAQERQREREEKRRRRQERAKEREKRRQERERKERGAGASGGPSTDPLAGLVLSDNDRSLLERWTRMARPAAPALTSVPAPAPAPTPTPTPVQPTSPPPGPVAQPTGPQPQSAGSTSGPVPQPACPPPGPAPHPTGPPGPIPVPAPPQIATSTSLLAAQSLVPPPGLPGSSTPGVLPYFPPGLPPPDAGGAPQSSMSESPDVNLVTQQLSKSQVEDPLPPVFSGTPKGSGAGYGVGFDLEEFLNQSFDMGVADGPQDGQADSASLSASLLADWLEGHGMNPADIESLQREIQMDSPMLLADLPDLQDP

[3] = galactose survival enhancers in mitochondrial complex I cybrids – cell-based, galactose medium, ATP luminescence, primary screen (AID 1645843;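 active = z-score of at least 1.8 in each of two replicates, scored against plate mean and spread of sample wells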;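 note: positive z means more ATP and so rescue of galactose-driven cybrid death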); settings: complex I mutant cybrid cells, 72 h, stronger effect = higher value
F380Y = assay: BK channel mutant inhibitors and activators – cell-based, U2OS BacMam, thallium flux, beta subunits, selectivity assay, profiling panel (AID 1259406); settings: U2OS BacMam BK variants, at 30 µM;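 note: initial slope of Thallos dye fluorescence rise after thallium is added; log ratio against the mean of 0.3% DMSO vehicle wells on the same plate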
F380Y/beta1 = assay: as above; settings: U2OS BacMam BK variants, at 30 µM

COc1cc(OC)c(C(=O)CCCN2CCCC2)c(OC)c1
inactive: remaining NAD [1] 10 nM | luciferase signal [2] 40 AU | z-score [3] 0.65 | log fold change Tl+ flux (F380Y) -0.00984 | log fold change Tl+ flux (F380Y/beta1) -0.00851

CNS(=O)(=O)Cc1ccc2[nH]cc(CCN(C)C)c2c1
inactive: remaining NAD [1] 10 nM | z-score [3] 0.385 and 0.365 and 0.755 | log fold change Tl+ flux (F380Y) 0.0165 | log fold change Tl+ flux (F380Y/beta1) -0.000461

COc1ccc(C(=O)NCc2ccc(OCCN(C)C)cc2)cc1OC
inactive: remaining NAD [1] 14 nM | z-score [3] 0.35 and 0.59 | log fold change Tl+ flux (F380Y) -0.0346 | log fold change Tl+ flux (F380Y/beta1) -0.00341

CC(C(=O)O)c1ccc(CC2CCCC2=O)cc1 (configuration not stated)
inactive: remaining NAD [1] 10 nM | z-score [3] 0.695 and 0.805 | log fold change Tl+ flux (F380Y) -0.0107 | log fold change Tl+ flux (F380Y/beta1) -0.0699

CC(=O)O[C@H]1C[C@@H]2CC[C@@H]3[C@H](CC[C@@]4(C)[C@H]3C[C@H]([N+]3(C)CCCCC3)[C@@H]4OC(C)=O)[C@@]2(C)C[C@@H]1N1CCCCC1
inactive: remaining NAD [1] 10 nM | luciferase signal [2] 52 AU | z-score [3] 0.335 | log fold change Tl+ flux (F380Y) 0.0327 | log fold change Tl+ flux (F380Y/beta1) 0.014

Cc1[nH]c(=O)c(C#N)cc1-c1ccncc1
inactive: remaining NAD [1] 10 nM | z-score [3] 0.46 and 0.67 and 0.525 | log fold change Tl+ flux (F380Y) 0.00987 | log fold change Tl+ flux (F380Y/beta1) -0.00723

COc1ccc(CN2CCN(C(c3ccc(F)cc3)c3ccc(F)cc3)CC2)c(OC)c1OC
inactive: remaining NAD [1] 10 nM | z-score [3] -1.88 and -2.46 | log fold change Tl+ flux (F380Y) -0.0546 | log fold change Tl+ flux (F380Y/beta1) 0.0295

CC(Oc1c(Cl)cccc1Cl)C1=NCCN1 (configuration not stated)
inactive: remaining NAD [1] 10 nM | z-score [3] 0.71 and 0.175 | log fold change Tl+ flux (F380Y) 0.00819 | log fold change Tl+ flux (F380Y/beta1) -0.000881

CC(=O)NS(=O)(=O)c1ccc(N)cc1
inactive: remaining NAD [1] 10 nM | luciferase signal [2] 64 AU | z-score [3] -0.2 | log fold change Tl+ flux (F380Y) -0.0156 | log fold change Tl+ flux (F380Y/beta1) 0.00907

CCOC(=O)C1=C(C)NC(C)=C(C(=O)OC)C1c1cccc(Cl)c1Cl (configuration not stated)
inactive: remaining NAD [1] 10 nM | z-score [3] -1.02 and -1.48 and 1.76 | log fold change Tl+ flux (F380Y) 0.00922 | log fold change Tl+ flux (F380Y/beta1) -0.0618

CCC(=O)O[C@]1(C(=O)SCF)[C@H](C)C[C@H]2[C@@H]3C[C@H](F)C4=CC(=O)C=C[C@]4(C)[C@@]3(F)[C@@H](O)C[C@@]21C
inactive: remaining NAD [1] 10 nM | z-score [3] 0.435 | log fold change Tl+ flux (F380Y) 0.0283 | log fold change Tl+ flux (F380Y/beta1) -0.0132

CCN1CCCC1CNC(=O)c1cc(S(=O)(=O)CC)c(N)cc1OC (configuration not stated)
inactive: remaining NAD [1] 10 nM | z-score [3] 0.105 and 0.58 and -0.055 | log fold change Tl+ flux (F380Y) 0.00396 | log fold change Tl+ flux (F380Y/beta1) 0.016

Cc1cn([C@H]2C=C[C@@H](CO)O2)c(=O)[nH]c1=O
inactive: remaining NAD [1] 21 nM | z-score [3] 0.32 and 1.07 | log fold change Tl+ flux (F380Y) -0.00288 and 0.0465 | log fold change Tl+ flux (F380Y/beta1) 0.0156 and 0.0441

Cc1nccn1CC1CCc2c(c3ccccc3n2C)C1=O (configuration not stated)
inactive: remaining NAD [1] 10 nM | z-score [3] 0.415 and 0.495 and 0.69 | log fold change Tl+ flux (F380Y) 0.0107 and 0.024 | log fold change Tl+ flux (F380Y/beta1) 0.000378 and -0.0486

CC(=O)OCC(=O)NCCCOc1cccc(CN2CCCCC2)c1
inactive: remaining NAD [1] 10 nM | z-score [3] 0.45 and 0.22 | log fold change Tl+ flux (F380Y) -0.0125 | log fold change Tl+ flux (F380Y/beta1) -0.015

O=C(CCNNC(=O)c1ccncc1)NCc1ccccc1
inactive: remaining NAD [1] 10 nM | luciferase signal [2] 76 AU | z-score [3] 0.035 and 0.205 and 0.305 | log fold change Tl+ flux (F380Y) 0.000985 | log fold change Tl+ flux (F380Y/beta1) 0.00246

CN(C/C=C/C#CC(C)(C)C)Cc1cccc2ccccc12
inactive: remaining NAD [1] 10 nM | luciferase signal [2] 52 AU | z-score [3] -1.48 | log fold change Tl+ flux (F380Y) -0.0709 | log fold change Tl+ flux (F380Y/beta1) -0.00172

CCN1CC(CCN2CCOCC2)C(c2ccccc2)(c2ccccc2)C1=O (configuration not stated)
inactive: remaining NAD [1] 10 nM | z-score [3] 0.71 | log fold change Tl+ flux (F380Y) 0.0128 | log fold change Tl+ flux (F380Y/beta1) -0.0268

CC(C)NCC(O)COc1ccc(COCCOC(C)C)cc1 (configuration not stated)
inactive: remaining NAD [1] 10 nM | luciferase signal [2] 84 AU | z-score [3] 0.495 and 0.79 and 0.73 | log fold change Tl+ flux (F380Y) 0.0667 | log fold change Tl+ flux (F380Y/beta1) 0.0784
